Source: ChEMBL document CHEMBL4513141, “CO-ADD screening of NIH (USA) - Clinical Collection” (2021)
Potency and affinity values are given separately.

Columns and labels:
Staphylococcus aureus = conditions: Concentration 20 uM; ASSAY_TEST Inhibition of Bacterial Growth; detection method Absorption (OD600); MEDIA CAMHB; plate type 384well; NBS; CORNING #3640; time 18 hr
Escherichia coli = conditions: Concentration 20 uM; ASSAY_TEST Inhibition of Bacterial Growth; detection method Absorption (OD600); MEDIA CAMHB; plate type 384well; NBS; CORNING #3640; time 18 hr

Compound | Inhibition (Staphylococcus aureus) [%] | Inhibition (Escherichia coli) [%]
O=C(O)c1cc2ccccc2c(Cc2c(O)c(C(=O)O)cc3ccccc23)c1O.OCCOCCN1CCN(C(c2ccccc2)c2ccc(Cl)cc2)CC1 [HYDROXYZINE PAMOATE] | 11.96 | 0.33
CCCNCC(O)COc1ccccc1C(=O)CCc1ccccc1 (stereo not drawn) [PROPAFENONE] | 9.33 | 8.72
CCS(=O)(=O)CCn1c([N+](=O)[O-])cnc1C [TINIDAZOLE] | 16.09 | -5.72
C[C@H](N[C@@H](CCc1ccccc1)C(=O)O)C(=O)N1CCC[C@H]1C(=O)O [ENALAPRILAT ANHYDROUS] | -5.3 | 7.09
Cn1cnc([N+](=O)[O-])c1Sc1ncnc2[nH]cnc12 [AZATHIOPRINE] | 18.19 | 3.51
C#C[C@]1(O)CC[C@H]2[C@@H]3CCC4=Cc5oncc5C[C@]4(C)[C@H]3CC[C@@]21C [DANAZOL] | 2.21 | -2.5
Cl.NC[C@H]1CC[C@H](C(=O)Oc2ccc(CCC(=O)O)cc2)CC1 [CETRAXATE HYDROCHLORIDE] | 14.3 | -0.51
C=CCc1ccc(O)c(-c2ccc(O)c(CC=C)c2)c1 [HONOKIOL] | 11.41 | 4.96
Cl.O.OC[C@H]1O[C@@H](n2cnc3c(N[C@H]4CCC[C@@H]4O)ncnc32)[C@@H](O)C1O (stereo partly drawn) | 7.67 | 1.98
CCCC(=O)Nc1ccc(OCC(O)CNC(C)C)c(C(C)=O)c1.Cl (stereo not drawn) [ACEBUTOLOL HYDROCHLORIDE] | 10.2 | 2.85
N#Cc1ccc(C(c2ccc(C#N)cc2)n2cncn2)cc1 [LETROZOLE] | 12.65 | -0.32
CC(=O)[C@@]1(O)CC[C@H]2[C@@H]3C[C@H](C)C4=CC(=O)CC[C@]4(C)[C@H]3CC[C@@]21C | 8.66 | -5.84
Oc1ccc(/C=C/c2cc(O)cc(O)c2)cc1 [RESVERATROL] | 19.49 | 1.45
O=C1C(CC[S+]([O-])c2ccccc2)C(=O)N(c2ccccc2)N1c1ccccc1 (stereo not drawn) [SULFINPYRAZONE] | 18.52 | 6.57
O=c1c(O[C@@H]2O[C@H](CO)[C@H](O)[C@H](O)[C@H]2O)c(-c2ccc(O)c(O)c2)oc2cc(O)cc(O)c12 [HYPEROSIDE] | 7.34 | 3.89
COc1cc(N)c(Cl)cc1C(=O)N[C@@H]1CCN(CCCOc2ccc(F)cc2)C[C@@H]1OC.O [(R,S)-CISAPRIDE MONOHYDRATE] | 10.08 | 2.71
CC[C@@H]1C(=O)OC[C@@H]1Cc1cncn1C.Cl [PILOCARPINE HYDROCHLORIDE] | 15.92 | 5.77
CCCCCCCCCCC[C@@H](C[C@@H]1OC(=O)[C@H]1CCCCCC)OC(=O)[C@H](CC(C)C)NC=O [ORLISTAT] | 11.59 | -4.78
COc1ccccc1OCC(O)CN1CCN(CC(=O)Nc2c(C)cccc2C)CC1.Cl.Cl (stereo not drawn) [RANOLAZINE HYDROCHLORIDE] | 15.16 | -4.15
COc1cc2c(cc1OC)C(=O)C(CC1CCN(Cc3ccccc3)CC1)C2.Cl (stereo not drawn) [DONEPEZIL HYDROCHLORIDE] | 12.57 | -6.95

Compound | Inhibition (Staphylococcus aureus) [%] | Inhibition (Escherichia coli) [%]
O=C(NCCN1CCOCC1)c1ccc(Cl)cc1 [MOCLOBEMIDE] | 3.95 | 0.74
CC(C)(C#N)c1cc(Cn2cncn2)cc(C(C)(C)C#N)c1 [ANASTROZOLE] | -10.48 | 4.02
CC(=O)Nc1ccc(CC(=O)O)cc1 [ACTARIT] | -0.71 | 3.54
CCCN1CCCC[C@H]1C(=O)Nc1c(C)cccc1C.Cl [ROPIVACAINE HYDROCHLORIDE] | 13.36 | 1.04
CN(C)CC/C=C1/c2ccccc2COc2ccc(CC(=O)O)cc21.Cl [OLOPATADINE HYDROCHLORIDE] | -18.81 | 1.13
CCOC(=O)c1ccc(OC(=O)CCCCCN=C(N)N)cc1.CS(=O)(=O)O | 11.22 | -0.78
CCOC(=O)C1=C(C)NC(C)=C(C(=O)OC)C1c1cccc([N+](=O)[O-])c1 (stereo not drawn) [NITRENDIPINE] | 11.21 | -2.58
C#C[C@]1(O)CC[C@H]2[C@@H]3[C@H](C)CC4=C(CCC(=O)C4)[C@H]3CC[C@@]21C [TIBOLONE] | 12.93 | 2.02
CSc1ccc2c(c1)N(CCC1CCCCN1C)c1ccccc1S2.Cl (stereo not drawn) [THIORIDAZINE HYDROCHLORIDE] | 2.86 | 7.48
O=C1c2c(O)cc(O)cc2O[C@H](c2ccc(O)c(O)c2)[C@@H]1O | 15.43 | -4.02
Nc1nc(=O)c2nc(CNc3ccc(C(=O)N[C@@H](CCC(=O)O)C(=O)O)cc3)cnc2[nH]1 [FOLIC ACID] | 10.57 | -0.13
CCN1CCC[C@H]1CNC(=O)c1c(O)c(Cl)cc(Cl)c1OC [RACLOPRIDE] | 2.11 | 10.63
CC[C@H]1OC(=O)[C@H](C)C(=O)[C@H](C)[C@@H](O[C@@H]2O[C@H](C)C[C@H](N(C)C)[C@H]2O)[C@](C)(OC)C[C@@H](C)C(=O)[C@H](C)[C@@H]2N(CCCCn3cnc(-c4cccnc4)c3)C(=O)O[C@@]21C | 4.38 | 4.81
CC1Cc2ccccc2N1NC(=O)c1ccc(Cl)c(S(N)(=O)=O)c1 (stereo not drawn) [INDAPAMIDE] | 5.44 | -0.79
C[C@@H]1CN(CCCn2c3ccccc3c3ccccc32)C[C@H](C)N1.Cl.O | 5.93 | 5.61
NS(=O)(=O)c1cc2c(cc1Cl)N=CNS2(=O)=O [CHLOROTHIAZIDE] | 7.87 | -2.82
Cl.O=C1c2c(O)ccc(O)c2C(=O)c2c(NCCNCCO)ccc(NCCNCCO)c21 | -9.15 | 4.04
CCCc1nc(C(C)(C)O)c(C(=O)OCc2oc(=O)oc2C)n1Cc1ccc(-c2ccccc2-c2nnn[nH]2)cc1 [OLMESARTAN MEDOXOMIL] | 10.76 | -6.4
CCOC(=O)O[C@]1(C(=O)OCCl)CC[C@H]2[C@@H]3CCC4=CC(=O)C=C[C@]4(C)[C@H]3[C@@H](O)C[C@@]21C [LOTEPREDNOL ETABONATE] | -21.62 | 4.07
Cl.O=C(NCC1CCCCN1)c1cc(OCC(F)(F)F)ccc1OCC(F)(F)F (stereo not drawn) | 10.41 | -6.42

Compound | Inhibition (Staphylococcus aureus) [%] | Inhibition (Escherichia coli) [%]
Cc1cccc(C)c1OCC(C)N.Cl (stereo not drawn) [MEXILETINE HYDROCHLORIDE] | 13.57 | 3.59
CC(C)C[C@H](NC(=O)[C@@H](O)[C@H](N)Cc1ccccc1)C(=O)O [UBENIMEX] | 8.9 | -1.57
O=C(C1CCCCC1)N1CC(=O)N2CCc3ccccc3C2C1 (stereo not drawn) [PRAZIQUANTEL] | 20.65 | 3.85
CCOC(=O)[C@H](CCc1ccccc1)N[C@@H](C)C(=O)N1Cc2ccccc2C[C@H]1C(=O)O.Cl [QUINAPRIL HYDROCHLORIDE] | 16.74 | 4.26
NS(=O)(=O)c1cc2c(cc1C(F)(F)F)NC(Cc1ccccc1)NS2(=O)=O (stereo not drawn) [BENDROFLUMETHIAZIDE] | 4.68 | -3.75
NCC(=O)CCC(=O)O [AMINOLEVULINIC ACID] | 8.53 | 5.31
CC12CCC(=O)C=C1CCC1C2CCC2(C)C1CCC2(O)C(=O)CO (stereo not drawn) | 8.54 | -7.68
CC(C)Cc1ccc(C(C)C(=O)O)cc1 (stereo not drawn) [IBUPROFEN] | -8.87 | 0.37
CC[C@]1(O)C[C@@H]2CN(CCc3c([nH]c4ccccc34)[C@@](C(=O)OC)(c3cc4c(cc3OC)N(C=O)[C@H]3[C@@](O)(C(=O)OC)[C@H](OC(C)=O)[C@]5(CC)C=CCN6CC[C@]43[C@@H]65)C2)C1.O=S(=O)(O)O | 14.29 | -3.68
OCc1cccnc1 [NICOTINYL ALCOHOL] | 10.46 | 0.45
Nc1ncnc2c1ncn2[C@@H]1O[C@H](CO)C[C@@H]1O.O | 7.37 | 1.02
CC(C)c1ccc2c(c1)c(SC(C)(C)C)c(CC(C)(C)C(=O)O)n2Cc1ccc(Cl)cc1 | 10.09 | 5.68
CC(=O)S[C@@H]1CC2=CC(=O)CC[C@]2(C)[C@H]2CC[C@@]3(C)[C@@H](CC[C@@]34CCC(=O)O4)[C@H]12 [SPIRONOLACTONE] | 18.37 | 5.07
CCN(CC)CC(=O)Nc1c(C)cccc1C [LIDOCAINE] | 9.46 | -3.44
Cl.Nc1c2c(nc3ccccc13)CCCC2 [TACRINE HYDROCHLORIDE] | 10.46 | 0.14
CNCCCCOc1ccccc1Cc1ccccc1.Cl | 10.88 | 6.1
CCCNC(C)C(=O)Nc1ccccc1C.Cl (stereo not drawn) [PRILOCAINE HYDROCHLORIDE] | 16.77 | 4.99
CC(C)(C(=O)c1cccnc1)c1cccnc1 [METYRAPONE] | 4.18 | 6.34
CCN(CC)CCOc1ccc(C(=C(Cl)c2ccccc2)c2ccccc2)cc1.O=C(O)CC(O)(CC(=O)O)C(=O)O [CLOMIPHENE CITRATE] | 43.2 | 2.4
